# Records with an inconclusive call do not appear. Activity calls are given as the source filed them. The call rests on the fitted dose curve; in most records, active means well fitted curve in the direction sought with a large enough effect; inconclusive means small, poorly fitted or top-dose-only effect, or another doubt; inactive means no such curve, though single readings can be large or run the other way.
# Target: Polyunsaturated fatty acid lipoxygenase ALOX15 (Homo sapiens) (UniProt P16050)
# Sequence (P16050 whole entry, looked up): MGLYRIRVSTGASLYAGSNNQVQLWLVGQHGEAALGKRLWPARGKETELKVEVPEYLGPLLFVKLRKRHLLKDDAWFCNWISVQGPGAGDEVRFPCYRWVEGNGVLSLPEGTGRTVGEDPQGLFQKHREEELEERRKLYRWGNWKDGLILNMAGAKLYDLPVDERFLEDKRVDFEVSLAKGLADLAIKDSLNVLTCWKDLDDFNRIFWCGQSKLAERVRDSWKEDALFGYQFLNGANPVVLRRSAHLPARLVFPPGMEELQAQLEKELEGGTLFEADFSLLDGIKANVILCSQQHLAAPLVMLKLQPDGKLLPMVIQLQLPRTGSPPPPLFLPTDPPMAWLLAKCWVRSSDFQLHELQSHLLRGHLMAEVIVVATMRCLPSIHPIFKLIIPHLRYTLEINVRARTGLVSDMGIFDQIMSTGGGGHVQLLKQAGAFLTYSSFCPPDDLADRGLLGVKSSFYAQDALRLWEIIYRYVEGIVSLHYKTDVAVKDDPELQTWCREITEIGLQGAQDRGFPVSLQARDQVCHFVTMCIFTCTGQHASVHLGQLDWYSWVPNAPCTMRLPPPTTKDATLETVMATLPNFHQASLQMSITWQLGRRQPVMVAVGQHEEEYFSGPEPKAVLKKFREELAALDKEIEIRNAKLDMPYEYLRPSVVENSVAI
# Test: Counterscreen qHTS for inhibitors of human arachidonate 12S-lipoxygenase (ALOX12): ALOX15 Assay
# Settings: purified ALOX15 enzyme activity; series mostly up to 110 µM
# Outline: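 Xylenol orange–ferric complex formation, read as the 573 nm to 405 nm absorbance ratio, tracks product from 50 uM arachidonic acid turned over for 30 min at RT. Enzyme is 40 nM ALOX15, pH 7.5 HEPES buffer, compound-preincubated 15 min.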
row,Structure (SMILES),outcome
1,CC(C)OCCCNc1ncnc2c1CN(C1CCNC1)C(=O)CN2C (stereo not drawn),inactive
2,Cc1ccc(CN2CC3ON=C(C(=O)O)C3C2)cc1 (stereo not drawn),inactive
3,O=C1NCc2ccccc2CC12CCN(Cc1c(F)cccc1Cl)CC2,inactive
4,CN(C)C(=O)N1CCn2c(nnc2-c2cncc(Br)c2)C1,inactive
5,NCc1ccc(-c2cccc(Cl)c2)cc1,inactive
6,COc1ccc(C(=O)N2CCn3c(nnc3C3CCNCC3)C2)cc1,inactive
7,N#Cc1ccccc1CN1CCCC12Cc1ccccc1CNC2=O (stereo not drawn),inactive
8,C[S+](=O)([O-])N1CC2(Cc3ccccc3NC2=O)C1,inactive
9,CC(C)NC(=O)N1CCC(c2nnc3n2CCNC3)CC1,inactive
10,Cc1cc(C)cc(CN2CCC3(Cc4ccccc4CNC3=O)C2)c1 (stereo not drawn),inactive
11,CCC(=O)N1Cc2ccccc2CC2(CCN(CC3CCNC3)C2)C1 (stereo not drawn),inactive
12,C[C@H](C(=O)N1Cc2ccccc2CC2(CCN(Cc3ccncc3)C2)C1)c1ccccc1 (stereo partly drawn),inactive
13,CC(C)c1nc2c(c(-c3ccc(Cl)cc3)n1)CCN(C(=O)c1ccc3c(c1)OCO3)CC2,inactive
14,O=C1NCc2ccccc2CC12CCCN2Cc1cnc2ccccc2c1 (stereo not drawn),inactive
15,Cc1cc(C)c(CN2CCC3(Cc4ccccc4CNC3=O)C2)c(C)c1 (stereo not drawn),inactive
16,NCc1ccc(-c2cc(C(F)(F)F)ccc2Cl)cc1,inactive
17,N#Cc1cccc(CN2CCCC(c3nc4ccc(F)cc4c(=O)[nH]3)C2)c1 (stereo not drawn),inactive
18,CCCN1CCC2(CC1)Cc1ccccc1CN(C(=O)C(C)C)C2,inactive
19,O=C1NC(=NC2CCCCC2)C2(CCN(Cc3ccc(F)cc3)C2)N1c1cccnc1 (stereo not drawn),inactive

row,Structure (SMILES),outcome
1,COc1ccc(N2CC3CCC(C2)N3C(=O)NC(C)C)cc1,inactive
2,CC(=O)NCC(=O)N1Cc2ccccc2CC2(CCCN(CC3CCNC3)C2)C1 (stereo not drawn),inactive
3,O=Cc1ccc(-c2cncc(C(=O)O)c2)cc1,inactive
4,CN(C)C(=O)N1CCCC(c2nnc3n2CCNC3)C1 (stereo not drawn),inactive
5,Cn1nc(C2CCNC2)c2c(C(=O)NCc3ccc(F)cc3)cc(C3CC3)nc21 (stereo not drawn),inactive
6,CC(C)NC(=O)NC1CC2(CCN(C(=O)Cc3ccc(O)cc3)CC2)c2ccccc21 (stereo not drawn),inactive
7,Cc1noc(C)c1C(=O)N1Cc2ccccc2CC2(CCN(C)C2)C1 (stereo not drawn),inactive
8,CN(C)CCC(=O)N1Cc2ccccc2CC2(CCCN(C)C2)C1 (stereo not drawn),inactive
9,CCOC(=O)C1CC1CN1CCCC2(Cc3ccccc3CNC2=O)C1 (stereo not drawn),inactive
10,CN1CC(=O)N(C2CCCNCC2)Cc2c1ncnc2N1CCSCC1 (stereo not drawn),inactive
11,CN(C)CC(=O)N1Cc2ccccc2CC2(CCCN(CC3CCNC3)C2)C1 (stereo not drawn),inactive
12,CN1CC(=O)N(C2CCCNC2)Cc2c(NCC(C)(C)C)ncnc21 (stereo not drawn),inactive
13,CCC(=O)N1Cc2ccccc2CC2(CCCN(CC3CCNCC3)C2)C1 (stereo not drawn),inactive
14,O=[S+]([O-])(c1ccccc1)N1CC(Oc2ccc3c(c2)OCO3)C1,inactive
15,CCCC(=O)N1Cc2ccccc2CC2(CCCCN2Cc2ccccn2)C1 (stereo not drawn),inactive
16,CN1CC(=O)N(c2ccccc2F)Cc2c(NC3CCNCC3)ncnc21,inactive
17,O=C1Nc2ccccc2CN(CC2CCCCC2)C12CCNCC2,inactive
18,O=C(O)CCCC(=O)N1Cc2ccccc2CC2(CCCN(Cc3ccccn3)C2)C1 (stereo not drawn),inactive
19,NCc1ccc(-c2ccc(OC(F)(F)F)cc2)cc1,inactive

# Reference: PubChem BioAssay AID1671192 (National Center for Advancing Translational Sciences (NCATS), 2021)
